We go through four molecules from PubChem BioAssay (NCATS).

In assay [1] the target is Lysosomal acid glucosylceramidase (Homo sapiens) (UniProt P04062). The assay is described as follows: Glucocerebrosidase-p2 (AID 348; in the data active = potency below about 10 µM; note: potency is the fitted concentration of half-maximal effect). The note with it: purified GBA, blue fluorogenic substrate, 40 min. A digest of the protocol: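 Normal human glucocerebrosidase (0.2 nM) with blue fluorogenic substrate (80 uM final) in citrate/phosphate pH 5.9 with 10mM sodium taurocholate, 0.01% tween-20; 40 min RT, NaOH/glycine stop; fluorescence Ex 365/Em 440; AC50 from a titration from 0.6 nM upwards.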
Sequence of Lysosomal acid glucosylceramidase (Homo sapiens) (P04062 whole entry, looked up): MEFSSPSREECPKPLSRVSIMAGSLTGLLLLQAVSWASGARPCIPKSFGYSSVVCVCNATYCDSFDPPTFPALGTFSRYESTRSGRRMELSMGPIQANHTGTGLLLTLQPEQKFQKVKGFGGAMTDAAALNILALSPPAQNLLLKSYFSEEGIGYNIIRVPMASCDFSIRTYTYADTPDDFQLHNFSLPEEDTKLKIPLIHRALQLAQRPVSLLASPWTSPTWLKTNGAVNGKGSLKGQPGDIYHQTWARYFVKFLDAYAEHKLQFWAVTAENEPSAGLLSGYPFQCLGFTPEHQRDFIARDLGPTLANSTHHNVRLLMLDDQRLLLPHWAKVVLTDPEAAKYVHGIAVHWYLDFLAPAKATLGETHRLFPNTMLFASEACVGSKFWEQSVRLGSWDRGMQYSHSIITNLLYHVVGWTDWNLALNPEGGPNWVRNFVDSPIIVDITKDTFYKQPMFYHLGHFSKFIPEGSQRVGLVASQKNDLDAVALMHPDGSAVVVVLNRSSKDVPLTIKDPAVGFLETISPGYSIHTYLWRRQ

The nature of assay [2]: AP1 Signaling Pathway (AID 357; active = well fitted curve in either direction with a large enough effect, not every such curve was filed as active; note: % is set by controls: 0 for no effect and ±100 for the full control effect). The note with it: ME-180 AP-1-bla reporter, EGF-induced, beta-lactamase ratio, 5 h; at 7.69 µM (top of the series) unless noted. A digest of the protocol: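 A ratiometric CCF4 readout (405 nm excitation; 460 and 530 nm emission) quantified AP-1-driven beta-lactamase in ME-180 cells after 5 h with compound and EC50 EGF; AC50 values were derived for activators and inhibitors.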

Assay [3] has as its target Cytochrome P450 1A2 (Homo sapiens) (UniProt P05177). The assay is described as follows: p450-cyp1a2 (AID 410; calls by dose curve; note: potency is the fitted concentration of half-maximal effect). To be noted: recombinant CYP1A2, luciferin-ME demethylation, luminescence; series mostly up to 57 µM. A digest of the protocol:
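20nM CYP1A2, 100uM Luciferin-ME (=Km), 100mM KPO4; cpd 10 min RT; +NADPH regen, 60 min RT; stop/detect 20 min; luminescence. Normalized to furafylline 57 uM = full inhibition.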

Assay [4] is described as follows: Stat Signaling Pathway (AID 446; active = well fitted curve in either direction with a large enough effect, not every such curve was filed as active;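 note: ME-180 cervical cancer cells given 40 pM IL-6 alongside compound; SIE-controlled beta-lactamase reporter measured as 460/530 nm FRET emission ratio; % is set by controls: 0 for no effect and ±100 for the full control effect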). To be noted: ME-180 (cervical carcinoma) SIE beta-lactamase reporter, IL-6 stimulated, 5 h; at 7.69 µM (top of the series) unless noted. In outline:
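Emission at 460 and 530 nm (excitation 405 nm) reports SIE-controlled beta-lactamase in ME-180 cells. Cells received compound with 40 pM IL-6 for 5 hrs at 37 C; data scaled between 300 pM IL-6 and 125 nM JAK-inhibitor controls.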

The target in assay [5] is Glucocorticoid receptor (Homo sapiens) (UniProt P04150). The assay is described as follows: GR-GFP Redistribution (AID 450;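 active = compounds whose dose series gives a full or clear partial fitted curve of increased nuclear translocation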; note: potency is the fitted concentration of half-maximal effect). To be noted: U2OS GR-GFP nuclear translocation, laser cytometry, 2 h.
Sequence of Glucocorticoid receptor (Homo sapiens) (P04150 whole entry, looked up): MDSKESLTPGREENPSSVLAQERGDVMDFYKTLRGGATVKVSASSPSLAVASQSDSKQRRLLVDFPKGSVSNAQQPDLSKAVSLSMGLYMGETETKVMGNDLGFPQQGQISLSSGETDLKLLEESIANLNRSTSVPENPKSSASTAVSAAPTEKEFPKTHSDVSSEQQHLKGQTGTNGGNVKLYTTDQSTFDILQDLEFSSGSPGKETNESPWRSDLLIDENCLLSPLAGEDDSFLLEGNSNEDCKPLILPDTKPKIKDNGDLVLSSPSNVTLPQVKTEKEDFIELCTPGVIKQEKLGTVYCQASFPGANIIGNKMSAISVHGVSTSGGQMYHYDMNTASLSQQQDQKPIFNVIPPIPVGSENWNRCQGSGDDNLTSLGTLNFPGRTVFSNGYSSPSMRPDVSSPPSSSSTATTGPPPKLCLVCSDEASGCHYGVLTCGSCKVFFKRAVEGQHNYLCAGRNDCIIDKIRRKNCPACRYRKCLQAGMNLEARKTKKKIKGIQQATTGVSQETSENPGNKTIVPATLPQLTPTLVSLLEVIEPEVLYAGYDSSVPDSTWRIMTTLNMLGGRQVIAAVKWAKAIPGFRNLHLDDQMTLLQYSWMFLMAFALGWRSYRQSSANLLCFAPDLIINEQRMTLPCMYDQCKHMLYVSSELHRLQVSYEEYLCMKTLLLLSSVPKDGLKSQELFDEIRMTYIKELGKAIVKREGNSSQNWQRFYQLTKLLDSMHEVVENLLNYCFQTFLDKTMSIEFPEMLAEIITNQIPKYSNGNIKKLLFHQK
Assay [6] shares this target. The assay is described as follows: GR-EFC Redistribution (AID 451; calls by dose curve; note: potency is the fitted concentration of half-maximal effect). The note with it: CHO-K1 GR-EFC translocation, beta-gal luminescence, 2 h. In outline:
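CHO-K1 cells expressing nuclear EA and GR-ED fragments of b-gal; compounds titrated up to 46 uM final, 2 h at 37 C. GR nuclear translocation read as complemented b-gal luminescence after 1 h RT detection.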

The target in assay [7] is Cytochrome P450 3A4 (Homo sapiens) (UniProt P08684). The assay is described as follows: qHTS Assay for Activators of Cytochrome P450 3A4 (AID 885). Note: nearly all actives have a fitted effect of over 65% in size. The note with it: recombinant CYP3A4, Luciferin-PPXE luminescence, 60 min; series mostly up to 57.1 µM. A digest of the protocol: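 Activators are scored by enhanced luminescence from CYP3A4 conversion of luciferin-PPXE (25uM, equal to KM) to luciferin, after 60 min at RT with an NADPH-regenerating system.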
Sequence of Cytochrome P450 3A4 (Homo sapiens) (P08684 whole entry, looked up): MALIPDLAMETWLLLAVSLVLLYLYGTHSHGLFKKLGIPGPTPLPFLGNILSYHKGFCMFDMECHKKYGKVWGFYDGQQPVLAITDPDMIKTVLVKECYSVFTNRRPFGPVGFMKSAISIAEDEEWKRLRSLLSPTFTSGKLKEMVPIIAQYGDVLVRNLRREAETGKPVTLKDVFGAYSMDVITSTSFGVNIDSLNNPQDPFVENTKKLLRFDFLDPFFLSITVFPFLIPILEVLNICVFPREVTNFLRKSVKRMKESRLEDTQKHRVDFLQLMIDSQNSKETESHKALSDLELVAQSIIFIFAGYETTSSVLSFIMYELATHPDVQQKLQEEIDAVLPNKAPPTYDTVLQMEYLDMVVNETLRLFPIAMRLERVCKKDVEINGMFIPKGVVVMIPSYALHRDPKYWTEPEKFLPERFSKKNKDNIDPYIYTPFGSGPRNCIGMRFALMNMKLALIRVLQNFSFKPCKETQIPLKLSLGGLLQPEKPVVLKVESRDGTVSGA

A short description of assay [8]: Confirmation and Secondary Assay for Modulators of Hemoglobin Beta Chain Splicing at IVS2 705 locus (AID 930).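 Note: GFP fluorescence per well restored by corrected splicing of the IVS2-705 intron in EGFP; % of control where 0% means no effect.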 The note with it: HeLa EGFP-705 splicing reporter, GFP fluorescence, 48 h; series mostly up to 38.3 µM. In outline: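 Secondary splice-site specificity test uses HeLa expressing CMV-driven EGFP interrupted by IVS2-705; cells were treated 2 days at 37C with 500 nM antisense PNA as positive control.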

Assay [9] in a line: qHTS Assay for Lipid Storage Modulators (AID 1519; calls by dose curve; for activity change, negative = inhibition: % is set by controls: 0 for no effect and ±100 for the full control effect). The note with it: Drosophila S3 cells, BODIPY lipid droplet/cell ratio, laser cytometry, cells loaded with oleic acid; for activity change, negative = inhibition: at 57.5 µM (top of the series). In outline: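 Cells seeded at 5,000 per well were treated with compounds over a concentration series and loaded with oleic acid (400 uM, as added). Lipid droplet fluorescence (488 nm excitation, 500-530 nm channel) was read by laser-scanning cytometry and normalized to 20 uM Triacsin C.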

Assay [10] concerns the target Rap guanine nucleotide exchange factor 3 (Homo sapiens) (UniProt O95398). The assay is described as follows: Confirmatory qHTS for antagonist of cAMP-regulated guanine nucleotide exchange factor 3 (EPAC1) (AID 1645880).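 Note: plate controls were DMSO only for no effect and full effect of the ATA control for full effect; nearly all actives have a fitted effect of over 55% in size.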 The note with it: EPAC1 Rap1B-BODIPY-GDP exchange, fluorescence; series mostly up to 115 µM. In outline: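 Released BODIPY-GDP fluoresces less than Rap1-bound BODIPY-GDP; the signal is followed at 480/540 nm at 5-min intervals over 30 min, after 5 min at room temperature. Reactions contain 100 nM EPAC1, 250 nM RAP1B-BODIPY-GDP and 50 uM GDP; results are normalized to ATA and DMSO.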
(qHTS replaces the single test concentration by a dilution series.)

The target is the same in assay [11]. The assay is described as follows: Confirmatory qHTS for agonist of cAMP-regulated guanine nucleotide exchange factor 3 (EPAC1) (AID 1645881).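 Note: EPAC1 catalysed release of BODIPY-GDP from Rap1B seen as fluorescence loss; 100% = effect of cAMP agonist control; nearly all actives have a fitted effect of over 75% in size.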 To be noted: EPAC1 Rap1B BODIPY-GDP exchange fluorescence; series mostly up to 154 µM.
The target of assay [12] is Rap guanine nucleotide exchange factor 4 (Homo sapiens) (UniProt Q8WZA2). The assay is described as follows: Confirmatory qHTS for agonist of cAMP-regulated guanine nucleotide exchange factor 4 (EPAC2) (AID 1645884).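 Note: nucleotide exchange releases bodipy-GDP from Rap1 and this lowers its fluorescence; % is set by controls: 0 for no effect and ±100 for the full control effect; nearly all actives have a fitted effect of over 65% in size.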 The note with it: EPAC2 GEF activity, Rap1B-BODIPY-GDP fluorescence; series mostly up to 154 µM.
Sequence of Rap guanine nucleotide exchange factor 4 (Homo sapiens) (Q8WZA2 whole entry, looked up): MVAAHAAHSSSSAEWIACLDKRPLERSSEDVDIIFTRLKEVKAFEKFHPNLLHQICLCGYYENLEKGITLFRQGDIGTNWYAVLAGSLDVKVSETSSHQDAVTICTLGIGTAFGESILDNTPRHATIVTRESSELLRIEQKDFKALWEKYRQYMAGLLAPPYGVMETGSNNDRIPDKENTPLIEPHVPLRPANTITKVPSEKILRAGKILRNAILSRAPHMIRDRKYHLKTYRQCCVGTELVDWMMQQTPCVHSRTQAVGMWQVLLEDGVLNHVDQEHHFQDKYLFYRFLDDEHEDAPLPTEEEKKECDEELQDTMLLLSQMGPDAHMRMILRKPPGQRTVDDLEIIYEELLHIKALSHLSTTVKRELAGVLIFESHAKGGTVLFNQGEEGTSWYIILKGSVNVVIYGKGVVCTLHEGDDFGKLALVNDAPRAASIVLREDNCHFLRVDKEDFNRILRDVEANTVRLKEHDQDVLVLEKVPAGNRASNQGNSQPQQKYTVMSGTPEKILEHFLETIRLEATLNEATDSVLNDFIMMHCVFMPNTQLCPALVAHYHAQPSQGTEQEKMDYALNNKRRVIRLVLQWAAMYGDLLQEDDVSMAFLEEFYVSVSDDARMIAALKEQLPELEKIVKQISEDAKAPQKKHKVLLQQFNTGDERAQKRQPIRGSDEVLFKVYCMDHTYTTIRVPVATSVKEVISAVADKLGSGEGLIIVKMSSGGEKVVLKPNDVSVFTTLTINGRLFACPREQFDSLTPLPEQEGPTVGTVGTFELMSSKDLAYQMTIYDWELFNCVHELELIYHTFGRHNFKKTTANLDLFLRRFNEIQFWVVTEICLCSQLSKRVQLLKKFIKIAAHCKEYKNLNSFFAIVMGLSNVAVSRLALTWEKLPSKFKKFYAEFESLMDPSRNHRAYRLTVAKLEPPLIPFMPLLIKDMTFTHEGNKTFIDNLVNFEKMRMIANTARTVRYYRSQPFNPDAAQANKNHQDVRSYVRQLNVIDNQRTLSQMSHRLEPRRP
The target is the same in assay [13]. The assay is described as follows: Confirmatory qHTS for antagonist of cAMP-regulated guanine nucleotide exchange factor 4 (EPAC2) (AID 1645885). For activity change, negative = inhibition: % is set by controls: 0 for no effect and ±100 for the full control effect. Note: nearly all actives have a fitted effect of over 25% in size. Note: potency is the fitted concentration of half-maximal effect. To be noted: EPAC2 Rap1B-BODIPY-GDP exchange fluorescence, biochemical; series mostly up to 114 µM.
In assay [14] the target is Cytochrome P450 3A4 (Homo sapiens) (UniProt P08684). The assay is described as follows: qHTS Assay for Inhibitors and Substrates of Cytochrome P450 3A4 (AID 884). Note: potency is the fitted concentration of half-maximal effect; nearly all actives have a fitted effect of over 50% in size. To be noted: recombinant CYP3A4, Luciferin-PPXE luminescence; series mostly up to 57.1 µM. A digest of the protocol: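 Luminescent readout of luciferin produced by CYP3A4 (20 nM) dealkylation of Luciferin-PPXE, 25 uM (its KM). NADPH-driven reaction ran 60 min at RT after 10 min compound preincubation; data scaled to 57 uM ketoconazole as 100% inhibition.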

Assay [15] in a line: Confirmation and Secondary Assay for Modulators of Hemoglobin Beta Chain Splicing at IVS2 654 locus (AID 910).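 Note: HeLa cells stably carrying EGFP split by mutant beta-globin IVS2-654 intron; % of control where 0% means no effect.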 The note with it: HeLa EGFP-654 splicing reporter, GFP fluorescence, 48 h; series mostly up to 38.3 µM. A digest of the protocol:
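HeLa cells stably expressing EGFP interrupted by β-globin IVS2-654 intron, seeded overnight in Opti-MEM/2% FCS, then treated 2 days at 37 °C. Restored splicing read as total peak GFP intensity per well by laser scanning cytometry (488 nm excitation, 500–520 nm emission); 500 nM antisense PNA as control.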

In assay [16] the target is Ubiquitin carboxyl-terminal hydrolase 1 (Homo sapiens) (UniProt O94782). The assay is described as follows: Inhibitors of USP1/UAF1: Pilot qHTS (AID 504865). Note: nearly all actives have a fitted effect of over 35% in size. Note: potency is the fitted concentration of half-maximal effect. The note with it: purified USP1/UAF1, Ub-rhodamine cleavage fluorescence; series mostly up to 54.9 µM. A digest of the protocol:
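USP1/UAF1 complex at 1 nM preincubated 15 min at room temperature with compound, then Ub-Rho substrate added at 150 nM final. Fluorescence (480/540 nm) read kinetically in 50 mM HEPES pH 7.8, 0.5 mM EDTA, 1 mM TCEP, 0.1 mg/ml BSA, 0.01% Tween-20.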

[17] abbreviates: measured here: cell count channel max response.
The mark [18] stands for this setting: measured here: lipid channel max response.

SMILES strings stand for the structures. Records with an inconclusive call do not appear. Active and inactive are the calls of the source. Unless noted, calls come from the whole dose curve; as a rule, active = well fitted curve in the direction sought with a large enough effect; inconclusive = small, poorly fitted or top-dose-only effect, or another doubt; inactive = no such curve, though single readings can be large; an effect the other way counts as inactive or inconclusive. Where only a bound is given, the exact number is not on record here.

Sequence of Rap guanine nucleotide exchange factor 3 (Homo sapiens) (O95398 whole entry, looked up): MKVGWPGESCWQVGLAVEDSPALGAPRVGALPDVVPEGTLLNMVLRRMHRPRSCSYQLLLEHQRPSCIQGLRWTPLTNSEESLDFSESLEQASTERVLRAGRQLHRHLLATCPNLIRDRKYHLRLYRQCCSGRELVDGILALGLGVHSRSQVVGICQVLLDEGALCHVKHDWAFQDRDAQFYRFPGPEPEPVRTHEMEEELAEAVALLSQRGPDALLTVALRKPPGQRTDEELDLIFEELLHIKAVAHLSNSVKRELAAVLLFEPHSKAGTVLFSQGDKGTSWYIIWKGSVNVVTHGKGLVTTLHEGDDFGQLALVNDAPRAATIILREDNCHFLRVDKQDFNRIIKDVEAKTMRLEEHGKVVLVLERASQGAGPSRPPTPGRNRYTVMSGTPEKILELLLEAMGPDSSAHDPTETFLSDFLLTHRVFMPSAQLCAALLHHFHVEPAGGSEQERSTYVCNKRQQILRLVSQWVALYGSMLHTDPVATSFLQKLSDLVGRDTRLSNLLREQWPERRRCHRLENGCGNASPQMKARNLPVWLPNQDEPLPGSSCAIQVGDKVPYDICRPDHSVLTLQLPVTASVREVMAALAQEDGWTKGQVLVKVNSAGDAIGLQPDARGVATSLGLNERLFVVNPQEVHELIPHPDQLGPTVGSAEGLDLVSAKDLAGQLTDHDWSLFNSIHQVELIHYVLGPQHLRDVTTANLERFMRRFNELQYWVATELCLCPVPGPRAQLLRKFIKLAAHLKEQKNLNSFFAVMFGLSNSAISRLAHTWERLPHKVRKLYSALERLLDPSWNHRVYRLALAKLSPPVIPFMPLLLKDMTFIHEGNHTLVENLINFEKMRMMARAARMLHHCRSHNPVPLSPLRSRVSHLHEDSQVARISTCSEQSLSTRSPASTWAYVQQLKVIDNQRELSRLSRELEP
Sequence of Ubiquitin carboxyl-terminal hydrolase 1 (Homo sapiens) (O94782 whole entry, looked up): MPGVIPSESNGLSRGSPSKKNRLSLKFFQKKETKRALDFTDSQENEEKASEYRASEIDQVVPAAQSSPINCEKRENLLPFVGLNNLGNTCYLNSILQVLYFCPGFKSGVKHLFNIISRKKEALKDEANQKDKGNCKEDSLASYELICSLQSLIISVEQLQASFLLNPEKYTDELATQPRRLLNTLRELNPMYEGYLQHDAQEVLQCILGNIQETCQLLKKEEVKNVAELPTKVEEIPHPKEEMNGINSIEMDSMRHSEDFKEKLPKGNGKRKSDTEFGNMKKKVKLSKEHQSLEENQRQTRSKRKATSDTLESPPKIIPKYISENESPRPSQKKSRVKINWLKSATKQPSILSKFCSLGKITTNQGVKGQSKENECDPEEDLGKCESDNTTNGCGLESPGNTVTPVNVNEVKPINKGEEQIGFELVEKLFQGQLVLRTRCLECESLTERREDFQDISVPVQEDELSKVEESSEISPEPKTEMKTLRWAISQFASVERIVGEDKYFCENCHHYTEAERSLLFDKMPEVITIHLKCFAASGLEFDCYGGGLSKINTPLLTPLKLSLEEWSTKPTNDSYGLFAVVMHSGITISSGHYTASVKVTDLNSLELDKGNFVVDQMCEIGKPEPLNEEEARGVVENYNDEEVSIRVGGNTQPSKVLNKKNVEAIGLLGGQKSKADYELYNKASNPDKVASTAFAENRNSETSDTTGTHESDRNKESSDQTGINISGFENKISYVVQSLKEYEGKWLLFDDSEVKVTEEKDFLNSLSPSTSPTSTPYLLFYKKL
Sequence of Cytochrome P450 1A2 (Homo sapiens) (P05177 whole entry, looked up): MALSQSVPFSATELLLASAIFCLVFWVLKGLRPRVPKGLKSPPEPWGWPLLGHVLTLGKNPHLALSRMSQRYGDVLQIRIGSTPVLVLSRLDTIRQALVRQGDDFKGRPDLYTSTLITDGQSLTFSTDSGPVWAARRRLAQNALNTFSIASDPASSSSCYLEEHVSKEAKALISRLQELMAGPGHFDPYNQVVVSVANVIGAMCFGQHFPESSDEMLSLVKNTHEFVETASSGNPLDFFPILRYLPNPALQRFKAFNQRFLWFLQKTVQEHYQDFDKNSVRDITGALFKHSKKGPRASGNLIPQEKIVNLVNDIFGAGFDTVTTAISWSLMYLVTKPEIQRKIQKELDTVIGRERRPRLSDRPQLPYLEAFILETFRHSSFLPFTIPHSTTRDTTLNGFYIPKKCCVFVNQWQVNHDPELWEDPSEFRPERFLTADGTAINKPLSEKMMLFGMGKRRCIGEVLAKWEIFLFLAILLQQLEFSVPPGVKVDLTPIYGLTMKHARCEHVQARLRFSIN

As for `CN(Cc1ccco1)c1nc(-c2cccc(C#N)c2)nc2ccccc12`, the Potency is > 11.4 µM (inactive) in [1], 0.1 µM (active) in [3], > 46 µM (inactive) in assay [5] and > 46 µM (inactive) in assay [6]. The activity change, negative = inhibition in assay [2] was 6.74% (inactive); in [9], 10.1% (inactive). The activity, negative = inhibition in assay [4] is 12.3% (inactive). In addition, the Potency entry in assay [7], in assay [10], in assay [11], in assay [12] and in assay [13] was “inactive” in each case. Moreover, in assay [8], the outcome was inactive. The max response is 1.16% in assay [9] (setting [17]) and 12.8% in [9] (setting [18]).
Regarding `COc1ccc2c(c1)OC/C(=C/c1ccc(O)c(O)c1)C2=O`, in assay [14], the Potency is 31.6 µM (active). In addition, the Potency entry in assay [7], in [15], in assay [16], in assay [11], in assay [12] and in assay [13] was “inactive” throughout. In addition, the outcome in assay [8] was inactive. The activity change, negative = inhibition in assay [9] is 9.34% (inactive). Further, the max response in assay [9] (setting [17]) turned out to be 0.529%; in assay [9] (setting [18]), 11.7%.
`COC(=O)c1c(OC)cc2c(c1C)Oc1c(Cl)c(O)c(Cl)c(C)c1C(=O)O2`: the figures for the Potency in assay [14], in [16] and in assay [13] were 1.58 µM (active), 56.2 µM (active) and 8.79 µM (active), respectively. Also, the Potency entry in assay [15], in assay [11] and in assay [12] was “inactive” each time. The molecule was called inactive in [8]. The activity change, negative = inhibition in [9] was 6.08% (inactive). The max response in assay [9] (setting [17]) is -4.22%; in assay [9] (setting [18]), -5.08%.
On to `NCC1OC(n2cnc3c(=O)[nH]c(N)nc32)C(O)C1O` (stereo unspecified), for which the Potency entry in [15], in assay [16], in assay [10], in assay [11], in assay [12] and in assay [13] was “inactive” each time. For the same molecule, the outcome in assay [8] was inactive. In addition, the activity change, negative = inhibition in [9] was 2.55% (inactive). Besides, the max response in [9] (setting [17]) is -3.82%; in [9] (setting [18]) it was -2.83%.
